# nsP2pro primary: Primary qHTS for inhibitors of NSP2Pro chikungunya virus (CHIKV) | Polyprotein P1234 (Chikungunya virus (strain S27-African prototype)), Q8JUX6 | FRET peptide cleavage, nsP2pro, fluorescence 1 h | Potency, µM (highest dose often 24.9 µM), for inactives: at the top dose activity change, negative = inhibition, most hits filed as inhibitors | 31,000 compounds, 1.1% hits; note: nearly all actives have a fitted effect of over 60% in size
#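 Enzyme 150 nM, substrate 2.5 uM (both final); Tris-HCl 10 mM pH 8.0 + 0.01% Tween 20; cpd up to 25 uM, 7 pts; 15 min preinc., 1 h RT; fluorescence ex 525/em 598.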
# CHIKV nsP2 cell: Secondary cell base assay for inhibitors of NSP2Pro Chikungunya virus (CHIKV) | shares compounds with nsP2pro primary | cell-based CHIKV nsP2 protease reporter assay | 450 compounds, 10% hits | Potency, µM (highest dose often 51.1 µM), without a hit: at the top dose activity change, negative = inhibition, hits mostly inhibitors; note: nearly all actives have a fitted effect of over 70% in size
# NSP2 full ctr: Selectivity profile for inhibitors of NSP2Pro chikungunya virus (CHIKV): Full length NSP2 enzyme counterscreen (CHIKV-NSP2). shares compounds with nsP2pro primary. Full-length CHIKV NSP2 protease enzymatic counterscreen. Potency, µM (top dose mostly 50.7 µM), for the others: at the highest dose activity change, negative = inhibition, actives largely listed as inhibitors. 410 compounds, 39% hits; note: nearly all actives have a fitted effect of over 65% in size
# Furin counterscr: Selectivity profile for inhibitors of NSP2Pro chikungunya virus (CHIKV): Human furin counterscreen | 410 compounds, 6% hits | shares compounds with nsP2pro primary | Potency, µM (series often up to 50.6 µM), without a hit: top-dose activity change, negative = inhibition, most hits filed as inhibitors | Recombinant human furin enzymatic counterscreen, fluorogenic substrate
# NS23 peptide cs: Selectivity profile for inhibitors of NSP2Pro chikungunya virus (CHIKV): Endogenous NS2/3 peptide Counterscreen; Purified CHIKV nsP2 protease, endogenous NS2/3 peptide cleavage; shares compounds with nsP2pro primary; 410 compounds, 34% hits; Potency, µM (doses to about 51 µM), without a hit: at the highest dose activity change, negative = inhibition, hits mostly inhibitors; note: nearly all actives have a fitted effect of over 55% in size
# Papain cs: Selectivity profile for inhibitors of NSP2Pro chikungunya virus (CHIKV): Papain Counterscreen | Potency, µM (top dose mostly 51 µM), inactives show at the highest dose activity change, negative = inhibition, usual class: inhibitors | purified papain protease activity, enzymatic inhibition | 410 compounds, 5% hits | shares compounds with nsP2pro primary
# Target sequence (P00784 whole entry, looked up): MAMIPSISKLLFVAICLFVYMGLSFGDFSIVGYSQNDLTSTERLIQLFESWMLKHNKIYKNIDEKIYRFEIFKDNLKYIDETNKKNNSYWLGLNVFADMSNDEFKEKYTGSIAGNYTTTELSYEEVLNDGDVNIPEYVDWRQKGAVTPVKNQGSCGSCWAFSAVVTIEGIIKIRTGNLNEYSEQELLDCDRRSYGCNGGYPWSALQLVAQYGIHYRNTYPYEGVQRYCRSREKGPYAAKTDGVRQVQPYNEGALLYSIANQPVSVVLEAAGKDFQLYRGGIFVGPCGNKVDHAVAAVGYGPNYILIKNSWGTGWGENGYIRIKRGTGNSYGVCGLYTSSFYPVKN
# nsP2pro confirm: Confirmatory qHTS for inhibitors of NSP2Pro chikungunya virus (CHIKV); shares compounds with nsP2pro primary; CHIKV nsP2 protease enzymatic activity, qHTS; Potency, µM (series often up to 25.5 µM), for inactives: at the top dose activity change, negative = inhibition, actives largely listed as inhibitors; 410 compounds, 43% hits; AID 1964105, 2024; note: nearly all actives have a fitted effect of over 75% in size
# HCV NS3 4A cs: Selectivity profile for inhibitors of NSP2Pro chikungunya virus (CHIKV): NS34A-HCV Counterscreen; shares compounds with nsP2pro primary; HCV NS3/4A protease biochemical counterscreen; Potency, µM (highest dose often 50.9 µM), actives largely listed as inhibitors; 410 compounds, 20% hits; note: nearly all actives have a fitted effect of over 55% in size
# The depositor's hits bear a star; i = inactive; ? = inconclusive; [ ] = remark or other dose. Many of the other results were omitted from the sample, so hits are more common in it than they were. Calls come from the whole dose curve. % is set by controls: 0 for no effect and ±100 for the full control effect; potency is the fitted concentration of half-maximal effect.
SMILES,nsP2pro primary,others
CCOC(=O)c1cccc(NCC2=CC(C)(C)Oc3ccc(OC)cc32)c1,-10.7%,
C=C1C(=O)O[C@@H]2/C=C(\CO)CC/C=C(\CO)[C@H](OC(C)=O)C(OC(=O)C(C)CC)C12 (stereo not given in full),-2.8%[10 µM],
Cc1nnc(-c2ccc3occ(-c4ccc(S(C)=O)cc4)c3c2)o1 (stereo not given),-6.1%,
Cc1nc(C)c(C(=O)Nc2nn(Cc3ccccc3)c3cccc(OC(C)C)c23)o1,-10.8%,
CCC[C@H](N[C@@H](C)C(=O)N1[C@H](C(=O)O)C[C@@H]2CCCC[C@@H]21)C(=O)O,-13.1%,
CC1=CC2=C(C)C(=O)[C@](C)(O)[C@H](O)C2=CO1,?,CHIKV nsP2 cell=7.6%;NSP2 full ctr=-11.6%;Furin counterscr=-8.2%;NS23 peptide cs=-11.1%;Papain cs=2.4%;nsP2pro confirm=-13.9%;HCV NS3 4A cs=i
O=C(Nc1ccc(N2CCC(N3CCCCC3)CC2)c(C(=O)O)c1)c1ccc(Br)cc1,33.6%,
C=C[C@@]12COC(=O)C(=C)C1[C@@H](O)[C@H](C(=C)C(=O)OC)[C@@H](OC(=O)C(=C)CO)C2 (stereo not given in full),-13.1%[10 µM],
Cc1ccc(S(=O)(=O)Nc2cc(C(F)(F)F)ccc2C(=O)Nc2nc(-c3ccccc3)cs2)cc1,-3.2%,
COc1ccccc1-c1nc(-c2cccc(C(=O)O)c2)no1,-5.3%,
Cc1ccc(CNC(=O)c2cc3sccc3n2Cc2ccc(F)cc2)cc1,14.1%,
CCOCCCNC(=O)C(c1ccc(OC)cc1)N(Cc1cccs1)C(=O)CNC(C)=O (stereo not given),-10.0%,
CN(Cc1ncc[nH]1)c1ncnc2ccc(-c3ccc4c(c3)OCO4)cc12,-3.7%,
CCC(=O)C1CCCN(C(=O)CC(c2ccc3c(c2)OCO3)c2c(O)cc(OC)cc2OC)C1 (stereo not given),-0.4%[39.2 µM],
C/C=C/c1ccc(O)c(OC)c1,?,CHIKV nsP2 cell=-5.2%;NSP2 full ctr=18.3µM*;Furin counterscr=-10.6%;NS23 peptide cs=?;Papain cs=-5.5%;nsP2pro confirm=5.04µM*;HCV NS3 4A cs=?
CCOC(=O)c1ccc(NC2CCCCC2)c(N)c1,-2.0%,
Cc1cccc(-c2csc3ncnc(Sc4nnnn4C)c23)c1,i,
O=C(NC1CCCC1)c1cc(-c2cccc(C(F)(F)F)c2)c2cccn2n1,-2.8%,
O=C(Cc1cccc(Cl)c1)N1CC(c2nc(Cc3ccccc3)no2)C1,-8.0%,
CN(C)C[C@@H]1CN(C)C[C@H]1NC(=O)NCc1ccc(OC(F)(F)F)cc1,0.0%,
N[C@@H](CC(=O)N1CCc2c(nc(C(F)(F)F)nc2C(F)(F)F)C1)CN1CC(F)(F)CCC1=O,-12.0%,
CC(=O)c1cccc(NC(=O)OC[C@H]2C[C@@H]3CCN2C[C@@H]3c2cc(C3CCCC3)nc(C)n2)c1,i,
COc1ccc(C(=O)Nc2ccc(N(C)Cc3ccccc3)c(C(=O)O)c2)cc1,5.01µM*,CHIKV nsP2 cell=-6.7%;NSP2 full ctr=5.17µM*;Furin counterscr=?;NS23 peptide cs=13µM*;Papain cs=-4.5%;nsP2pro confirm=7.98µM*;HCV NS3 4A cs=3.26µM*
CCCCCCCCCCCCCCCC(=O)OC1CCCn2c1nc(C)c(CCN1CCC(c3noc4cc(F)ccc34)CC1)c2=O (stereo not given),-7.5%,
CCOc1ccccc1NC(=O)Nc1cccc(-c2ccc(N3CCCC3)nn2)c1,-9.6%,
SMILES,nsP2pro primary,others
c1ccc(CN(Cc2ccccc2)Cc2nnc(-c3cc4ccccc4[nH]3)s2)cc1,8.91µM*,CHIKV nsP2 cell=24.5%;NSP2 full ctr=11.6%;Furin counterscr=-4.9%;NS23 peptide cs=27.0%;Papain cs=2.2%;nsP2pro confirm=2.0%;HCV NS3 4A cs=i
Cc1ccc(S(=O)(=O)c2nc(-c3ccccc3F)oc2NCc2ccccc2)cc1,-2.2%,
CCOc1ccc(-c2noc(CNC(=O)c3cc(-c4ccco4)[nH]n3)n2)cn1,0.794µM*,CHIKV nsP2 cell=?;NSP2 full ctr=8.19µM*;Furin counterscr=-8.0%;NS23 peptide cs=-15.0%;Papain cs=-5.2%;nsP2pro confirm=?;HCV NS3 4A cs=i
O=C1c2ccccc2NC(c2ccc(-c3ccc(-c4ccccc4)cc3)o2)N1O (stereo not given),i,
O=c1c2ccccc2[se]n1-c1ccccc1,4.42µM*,CHIKV nsP2 cell=?;NSP2 full ctr=?;Furin counterscr=2.06µM*;NS23 peptide cs=9.19µM*;Papain cs=-10.9%;nsP2pro confirm=2.25µM*;HCV NS3 4A cs=3.66µM*
CC(=O)Nc1sc2c(c1-c1nc3ccccc3s1)CCN(C1COC1)C2,-15.8%,
CC(C)(C)OC(=O)N1CCC(c2c(C(=O)NCCN3CCc4ccccc4C3)cnn2-c2ccc(F)cc2F)CC1,-2.7%,
O=P(O)(O)OC1C(OP(=O)(O)O)C(OP(=O)(O)O)C(OP(=O)(O)O)C(OP(=O)(O)O)C1OP(=O)(O)O (stereo not given),-12.7%,
CC(=O)c1ccc(NC(=O)OC[C@H]2C[C@@H]3CCN2C[C@@H]3c2cc(C3CCCC3)nc(-c3ccncc3)n2)cc1,i,
CSc1ccccc1-c1ncc(C)c(NCc2ccc(-c3cccnc3)cc2)n1,-38.7%,
CO[C@@H](Cc1ccc(OCCc2nc(-c3ccccc3)oc2C)c2ccsc12)C(=O)O,9.88µM*,CHIKV nsP2 cell=21.3%;NSP2 full ctr=-0.2%;Furin counterscr=-6.4%;NS23 peptide cs=i;Papain cs=?;nsP2pro confirm=?;HCV NS3 4A cs=i
O=C(Nc1cccc(C(F)(F)F)c1)Nc1nnc(-c2ccncc2)s1,i,
CCOC(=O)c1ccc(-c2ccc3ncnc(NCc4ccc(C)o4)c3c2)o1,-3.0%,
N[C@@H](C=O)[C@@H](O)[C@@H](O)[C@H](O)CO,-27.8%,
COCc1cccc(C(=O)N2CC[C@@]3(O)CCN(S(C)(=O)=O)C[C@H]3C2)n1,2.4%,
COc1ccc2nc(-c3ccccc3OCc3ccccc3)sc2c1,-0.1%,
N[C@@H](Cc1ccc(O)c(O)c1)C(=O)O,11.6%[0.199 µM],
CN1CCN(C2=Nc3ccccc3Nc3ccc(Cl)cc32)CC1,2.4%,
Cc1nc(-c2ccco2)cc([C@H]2CN3CC[C@H]2C[C@@H]3CNC(=O)NC2CCCCC2)n1,8.91µM*,CHIKV nsP2 cell=30.7%;NSP2 full ctr=13.3µM*;Furin counterscr=?;NS23 peptide cs=16.8µM*;Papain cs=-7.6%;nsP2pro confirm=13µM*;HCV NS3 4A cs=8.41µM*
CSc1nc2c(c(=O)[nH]1)C(c1cccc(F)c1F)CC(=O)N2 (stereo not given),-26.9%,
Cc1ccc(OCCn2c(CCNC(=O)c3cc(N)ccc3N)nc3ccccc32)cc1,-0.5%,

# From PubChem
